Consider 40 compounds from PubChem BioAssay (NCI).

About 83,000 compounds went through this panel and 20% of them were active in at least one assay; those are over-represented in the sample as a whole.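 Values shown are percent growth following 48 h exposure of cells in 96-well plates to a single concentration of compound; below 10 was considered active.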 Calls of active or inactive are those of the source.

This experiment concerns MDA-MB-468 breast. The experiment is described as follows: NCI-60 one-dose screen, 48 h (100 = growth as untreated, 0 = no growth, -100 = all killed). The conditions noted are these: 10 µM unless noted.
Regarding `O=C(CC(=O)c1cccc(Cl)c1)c1cccc(Cl)c1`, the growth was 41.7% (inactive). Take `Clc1ccc(N/N=C/c2ccccn2)nc1`: the growth is -48.3% (active). In the case of `O=C1c2ccccc2C(=O)c2c1ccc(C(Br)Br)c2[N+](=O)[O-]`, the growth is -66.5% (active). With `S=c1[nH]nc(-c2cc3ccc2CCc2ccc(cc2)CC3)n1C1CC1`, the growth is 106% (inactive). `O=C(NNc1nc2cc(F)ccc2n2c(CN3CCCC3)ccc12)c1cnccn1`: the growth is -14.4% (active). The result for `COc1ccc(-c2nnc(SCC(=O)Nc3ccc(C(=O)/C=C/c4ccccc4)cc3)n2-c2ccccc2)cc1OC` reads 94.8% (inactive); that for `COC(=O)/C=C/C(=O)NC(N)=O`, 90.8% (inactive). With `CCOC(=O)/C=C1\S/C(=N\Nc2cc(=O)[nH]c3ccc(OC)cc23)N(c2ccccc2)C1=O`, the growth was 101% (inactive). As for `C/C=C/C/C=C/[C@H](C)C[C@H](O)[C@@H]1C[C@@H]2O[C@H]2/C=C/[C@@H]2OC(C)(C)O[C@H]2/C=C/C[C@H](C)CC(=O)O1`, the growth was 59.8% (inactive). As to `Fc1cccc(F)c1C#Cc1ccc2cccnc2c1`, the growth was 36.5% (inactive). On to `c1ccc(-c2c(-c3ccccc3)[n+](Cc3ccc4ccccc4c3)c(-c3ccc(-c4nc5ccccc5s4)cc3)n2Cc2ccc3ccccc3c2)cc1`, for which the growth is -77.8% (active). Regarding `C1=CN2CC(c3ccccc3)=NNC2c2ccccc21` (stereo not given), the growth is 82.5% (inactive). Take `FC(F)(F)c1cc(CNc2nc(Cl)ncc2Br)cc(C(F)(F)F)c1`: the growth was 64.7% (inactive).

Regarding `C=C1CC[C@@H]2[C@](C)(COC(C)=O)[C@H](OC(C)=O)CC[C@@]2(C)[C@@H]1CC(Nc1ccc(S(=O)(=O)NC(C)=O)cc1)C1=CCOC1=O` (stereo not given in full), the growth was -53.9% (active). Turning to `CC(C)OP(=O)(OC(C)C)c1ncc(-c2ccc(C(F)(F)F)cc2)c(NC2CCCCCC2)n1`, the growth is 12.8% [33.3 µM] (inactive).

As to `Nc1ncnc2c1N=C(c1ccc3c(c1)OCO3)CC(c1cccc(Nc3ccnc4cc(C(F)(F)F)ccc34)c1)N2` (stereo not given), the growth is 86.6% (inactive). Consider `O=C(NCCn1ccnc1)c1ccc(-c2nc3ccc4[nH]ncc4c3c3c2CCCC3)cc1`, for which the growth was 10.1% (inactive). For the compound `Cc1[nH]c(/C=C/C(=O)c2ccc(C(F)(F)F)c(F)c2)c(C)c1C(=O)NCC(C)C`, the growth is 93.6% (inactive). The figure for `CC(=O)ON=C1C=CC(=C(C#N)c2ccccc2)C=C1` is 19% (inactive). In the case of `CN(C)C1=NCCN1`, the growth was 108% (inactive). `C#CCOc1ccc2ncnc(Nc3cccc(CNC(=O)C=C)c3)c2c1`: the growth was 89.2% [8.25 µM] (inactive). With `COc1cc2c3c(n(C4CCN(C)CC4)c(=O)c2cc1OC)-c1cc2c(cc1C3=O)OCO2`, the growth was 31.6% (inactive). On to `COc1cc(-c2cc(C(=O)N3CCN(C(=O)c4ccccc4NCc4cccs4)CC3)nc3cc(-c4ccccc4)nn23)cc(OC)c1OC`, for which the growth was 64.6% (inactive).

With `COc1ccc(C(=O)O)cc1.[Ag]`, the growth is 93.9% (inactive). In the case of `CCCCCCCCCCCCS(=O)CC(C)O` (stereo not given), the growth is 106% (inactive). The result for `COc1ccc(NC(=O)/C(=C/N2C(=O)/C(=C/c3ccc(OC)c(OC)c3)NC2=S)C(C)=O)cc1` reads 40.1% (inactive). With `N=C(N)c1ccc(-c2ccc(-c3ccc(Cl)cn3)s2)cc1`, the growth was -28.2% (active). Regarding `O=C(Nc1ccc(OCc2nnc(-c3ccc(Cl)cc3)o2)c(F)c1)Nc1ccc(Cl)c(Cl)c1`, the growth is 43.2% (inactive). The figure for `O=C(c1cccc(Br)c1)N1CCN(c2ccnc3cc(Cl)ccc23)CC1` is 66% (inactive); for `CC(=O)C1CCC2C3CC(F)C4=CC(=O)CCC4(C)C3C(O)CC12C` (stereo not given) it is 104% (inactive). The result for `COc1ccc(NS(=O)(=O)c2ccc(C)cc2)c([N+](=O)[O-])c1` reads 86.6% (inactive). The figure for `Cc1cn(-c2nc3c(c(NCc4ccccc4)n2)COCC3)c2cccc(C(N)=O)c12` is 114% [0.5 µM] (inactive); for `CCNCc1ccncc1` it is 96.9% (inactive). In the case of `CN(C)CCN=c1nc2c(c(N)n1-c1ccccc1)c(=S)n(-c1ccccc1)c(=S)n2-c1ccccc1`, the growth was -34.6% (active).

Consider `COc1cccc(-c2cn3c(ccc4ccccc43)n2)c1`, for which the growth was 34.2% (inactive). As to `Nc1ccc2c(O)cc(S(=O)(=O)O)cc2c1`, the growth was 110% (inactive).

With `COc1ccc(C2N(c3cc(OC)c(OC)c(OC)c3)C(=O)C2(F)F)cc1F` (stereo not given), the growth is 44.5% (inactive). On to `CCN1C(=O)N(CC)C2Nn3c(s/c(=C\c4cccc([N+](=O)[O-])c4)c3=O)=NC21` (stereo not given), for which the growth was 28.8% (inactive). For the compound `Cc1cccc(NC(=O)CCc2ccc(N3C(N)=NC(N)=NC3(C)C)cc2)c1`, the growth is 39.9% (inactive). For the compound `CCOC(=O)C1=C(C)NC(=O)NC1c1cccs1` (stereo not given), the growth is 102% (inactive).
